A short description of assay [1]: NFAT Signaling Pathway (AID 444).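 Note: carbachol stimulus at about its EC50 of 1 µM final; % is set by controls: 0 for no effect and ±100 for the full control effect.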 Particulars: Jurkat NFAT-bla M1, carbachol, beta-lactamase ratio, 5 h; at 38 µM (top of the series) unless noted. The essentials: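 Read-out: CCF4 FRET ratio (460 nm/530 nm) after 1 h RT dye loading, used for %activity and AC50 from titration series. Cells: Jurkat NFAT-β-lactamase/M1 line, treated with compound plus 1 uM carbachol for 5 h, 37 °C.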

Assay [2] addresses Glucocorticoid receptor (Homo sapiens) (UniProt P04150). Briefly: GR-GFP Redistribution (AID 450;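 active = compounds whose dose series gives a full or clear partial fitted curve of increased nuclear translocation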; note: potency is the fitted concentration of half-maximal effect). Particulars: U2OS GR-GFP nuclear translocation, laser cytometry, 2 h.
Assay [3] is described as follows: Stat Signaling Pathway (AID 446).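 Note: ME-180 cervical cancer cells given 40 pM IL-6 alongside compound; SIE-controlled beta-lactamase reporter measured as 460/530 nm FRET emission ratio; % is set by controls: 0 for no effect and ±100 for the full control effect.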 Particulars: ME-180 (cervical carcinoma) SIE beta-lactamase reporter, IL-6 stimulated, 5 h; at 38 µM (top of the series) unless noted. The essentials: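 IL-6/STAT signaling read in ME-180 cells via an SIE beta-lactamase reporter. Stimulus was 40 pM IL-6 (its AC50) for 5 hrs, so both activation and inhibition register.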
For assay [4], the target named is Glucocorticoid receptor (Homo sapiens) (UniProt P04150). Briefly: GR-EFC Redistribution (AID 451; calls by dose curve; note: potency is the fitted concentration of half-maximal effect). Conditions: CHO-K1 GR-EFC translocation, beta-gal luminescence, 2 h. The essentials:
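Translocation of GR-ED fusion to nuclear EA restores b-gal, read by luminescence after 1 h room-temperature detection. Engineered CHO-K1 biosensor cells, 1,000/well, exposed 2 h at 37 C to titrations up to 46 uM final.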

Assay [5] deals with Mitogen-activated protein kinase 10 (Mus musculus) (UniProt Q61831). As to the kind of experiment: JNK3 AlphaScreen Assay (AID 530).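 Note: kinase came from lysate of stimulated human HepG2 cells; signal reports phosphorylation of biotinylated GST-cJun 1-79 at Ser73 with 10 µM ATP; % is set by controls: 0 for no effect and ±100 for the full control effect.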 An outline of the steps:
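Compound titrations were preincubated 15 minutes at room temperature with substrate, antibody and pre-activated JNK3-containing HepG2 lysate. Reactions were started with 10 uM ATP and stopped with EDTA-containing bead buffer for AlphaScreen detection.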
Background: In Alpha technology, singlet oxygen from a donor bead excites a nearby acceptor bead.

Inconclusive results are not listed. Calls of active or inactive are those of the source. Unless noted, calls come from the whole dose curve; as a rule, active = well fitted curve in either direction with a large enough effect (not every such curve was filed as active); inconclusive = small, poorly fitted or top-dose-only effect, or another doubt; inactive = flat fitted curve, though single readings scatter.

Chain of Glucocorticoid receptor (Homo sapiens) (P04150 whole entry, looked up, the tested form may be a part): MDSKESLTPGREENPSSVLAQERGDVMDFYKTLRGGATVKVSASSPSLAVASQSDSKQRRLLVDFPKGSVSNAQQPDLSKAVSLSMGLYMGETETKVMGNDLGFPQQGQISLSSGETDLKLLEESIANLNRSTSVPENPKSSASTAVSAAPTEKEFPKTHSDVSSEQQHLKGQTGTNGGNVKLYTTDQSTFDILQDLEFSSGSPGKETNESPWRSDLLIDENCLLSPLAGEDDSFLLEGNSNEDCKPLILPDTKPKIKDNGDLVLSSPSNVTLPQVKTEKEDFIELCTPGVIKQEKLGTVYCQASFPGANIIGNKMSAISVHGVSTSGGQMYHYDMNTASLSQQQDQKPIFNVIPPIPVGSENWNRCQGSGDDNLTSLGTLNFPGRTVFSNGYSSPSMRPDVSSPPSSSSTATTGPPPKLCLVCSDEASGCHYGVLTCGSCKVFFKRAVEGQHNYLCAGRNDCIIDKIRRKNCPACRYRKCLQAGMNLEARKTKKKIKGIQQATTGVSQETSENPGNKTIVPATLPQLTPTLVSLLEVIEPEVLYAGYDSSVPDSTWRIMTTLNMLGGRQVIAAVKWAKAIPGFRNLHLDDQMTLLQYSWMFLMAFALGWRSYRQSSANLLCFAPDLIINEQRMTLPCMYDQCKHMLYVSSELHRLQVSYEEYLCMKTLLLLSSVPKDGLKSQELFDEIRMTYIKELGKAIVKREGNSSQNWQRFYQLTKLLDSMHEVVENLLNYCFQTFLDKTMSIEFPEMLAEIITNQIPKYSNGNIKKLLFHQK

Consider `COc1cc(/C=C(\C#N)C(=O)c2ccc(O)c(O)c2)cc(I)c1O`, for which, in assay [1], the activity change, negative = inhibition is 8.66% (inactive). The Potency in assay [2] was > 46 µM (inactive).

For the compound `O=C(N[C@@H](Cc1ccccc1)C(=O)CCl)OCc1ccccc1`, the activity change, negative = inhibition in assay [1] was -11.8% (active). The activity, negative = inhibition in assay [3] is -59.3% (active). Besides, the Potency in assay [2] and in assay [4] was > 46 µM (inactive) in each case. Besides, in assay [5], the call was inactive.

`NC(N)=NC(N)=Nc1ccccc1`: the activity change, negative = inhibition in assay [1] was 7.27% (inactive). In assay [3], the activity, negative = inhibition is -15.1% (inactive). Also, the Potency in assay [2] is > 46 µM (inactive).

As to `CN1CCc2cc(Cl)c(O)cc2[C@@H](c2ccccc2)C1`, the Potency in assay [2] was > 46 µM (inactive).

Regarding `CCCCCCN(CCCCCC)C(=O)Cc1c(-c2ccc(F)cc2)[nH]c2ccccc12`, the activity, negative = inhibition in assay [3] was 6.88% (inactive). Also, the Potency in assay [2] and in assay [4] was > 46 µM (inactive) each time. In assay [5], the call was inactive.

For `C[N+](C)(C)CC=O`, the activity change, negative = inhibition in assay [1] was -6.7% (inactive). For the same compound, in assay [3], the activity, negative = inhibition was 17.9% (inactive). The Potency in assay [2] and in assay [4] was > 46 µM (inactive) in each case. Moreover, the compound was classed as inactive in assay [5].

`C=C1C(=O)O[C@@H]2[C@H]3O[C@]3(C)CCC=C(C)CC[C@@H]12`: in assay [5], the outcome was inactive.

Regarding `O=C(O)c1ccccc1Nc1cccc(OCc2ccc3ccccc3n2)c1`, the Potency in assay [2] and in assay [4] was > 46 µM (inactive) throughout. Further, in assay [5], the call was inactive.

As for `c1ccc(CN2CCC3(CCCc4ccccc43)CC2)cc1`, the activity change, negative = inhibition in assay [1] was -19.1% (inactive). Also, the activity, negative = inhibition in assay [3] was -10.2% (inactive). Further, the Potency in assay [2] and in assay [4] was > 46 µM (inactive) each time. Besides, the compound was called inactive in assay [5].

For `Cc1ccc2c(c1)C(N1CCN(C)CC1)=Nc1cccnc1N2`, the activity, negative = inhibition in assay [3] is 0.822% (inactive). Also, the Potency in assay [2] and in assay [4] was > 46 µM (inactive) throughout. Further, the compound was called inactive in assay [5].

As to `CC(=O)NNC(=O)N1Cc2ccccc2Oc2ccc(Cl)cc21`, the activity change, negative = inhibition in assay [1] was 13.5% (inactive). For the same compound, the Potency in assay [2] and in assay [4] was > 46 µM (inactive) each time. In addition, the call in assay [5] was inactive.

As for `Cn1c(=O)c2[nH]c(C3CCCC3)nc2n(C)c1=O`, the activity change, negative = inhibition in assay [1] is 3.19% (inactive). Besides, the Potency in assay [2] and in assay [4] was > 46 µM (inactive) in each case.

Take `O=C1Nc2ccc(I)cc2/C1=C/c1cc(Br)c(O)c(Br)c1`: the activity change, negative = inhibition in assay [1] is -120% (active). Also, the Potency in assay [2] is > 46 µM (inactive).

Turning to `CC[C@@H]1Cc2cc(O)ccc2C2=C1c1ccc(O)cc1C[C@H]2CC`, the Potency in assay [2] and in assay [4] was > 46 µM (inactive) in each case.

As for `N#C/C(=C\c1ccc(O)c(O)c1)C(=O)NCCc1ccccc1`, in assay [3], the activity, negative = inhibition was -24% (inactive). The Potency in assay [4] is > 46 µM (inactive).

With `NC[C@@H]1O[C@H](c2ccccc2)Cc2c1ccc(O)c2O`, the Potency in assay [2] and in assay [4] was > 46 µM (inactive) throughout. Also, the outcome in assay [5] was inactive.
